# PubChem BioAssay AID624086 (Broad Institute, 2012)
# Active and inactive are the calls of the source.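 The calls were made as follows: active = fitted half-maximal effect concentration at or below the top concentration tested; inactive = the rest.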
# Experiment: TCF/LEF reporter activation, dose response, orthogonal assay for GSK3b inhibitor project, cell-based, HEK293T, firefly luciferase, dry powder (AID 624086)
# Conditions: 24 h; series mostly up to 26 µM
row,Structure (SMILES),outcome
1,COc1ccc(-c2nn(-c3ccccc3)cc2C(=O)O)cc1,inactive
2,Cc1[nH]nc2c1[C@@H](c1cccs1)C1=C(CC(C)(C)CC1=O)N2,inactive
3,COc1ccccc1C1C2=C(CC3(CCCCC3)CC2=O)Nc2n[nH]c(C)c21 (stereo not drawn),inactive
4,Cc1[nH]nc2c1C(C1CC1)C1=C(CC(C)(C)CC1=O)N2 (stereo not drawn),inactive
5,Cc1[nH]nc2c1C(c1ccc(F)cc1Cl)C1=C(CC(C)(C)CC1=O)N2 (stereo not drawn),inactive
6,COc1ccccc1C1C2=C(CC(C)(C)CC2=O)Nc2n[nH]c(C(C)C)c21 (stereo not drawn),inactive
7,Cc1[nH]nc2nc3c(c(-c4ccccc4)c12)C(=O)CC(C)(C)C3,inactive
8,COc1ccccc1C1C2=C(CCCC2=O)Nc2n[nH]c(C)c21 (stereo not drawn),inactive
9,CN(C)Cc1cn(-c2ccccc2)nc1-c1ccccc1,inactive
10,COc1ccc(-c2nn(-c3ccccc3)cc2CO)cc1,inactive
11,Cc1[nH]nc2c1C(C1CCCCC1)C1=C(CC(C)(C)CC1=O)N2 (stereo not drawn),inactive
12,Cc1[nH]nc2c1C(c1ccc(C#N)cc1)C1=C(CC(C)(C)CC1=O)N2 (stereo not drawn),inactive
13,CNC(=O)c1cn(-c2ccccc2)nc1-c1ccc(OC)cc1,inactive
14,Cc1[nH]nc2nc3c(c(-c4cccs4)c12)C(=O)CC(C)(C)C3,inactive
15,Cc1[nH]nc2c1C(c1ccc(Br)cn1)C1=C(CC(C)(C)CC1=O)N2 (stereo not drawn),inactive
16,CC1(C)CC(=O)C2=C(C1)Nc1n[nH]c(C(F)(F)F)c1C2c1cc(F)ccc1OC(F)(F)F (stereo not drawn),inactive
17,CC(C)COc1ccc(-c2nn(-c3ccccc3)cc2/C=N/O)cc1,inactive
18,CC1(C)CC(=O)C2=C(C1)Nc1n[nH]c(C(F)(F)F)c1C2c1cc(F)ccc1F (stereo not drawn),inactive
